Test results: PubChem BioAssay
Activity calls are given as the source filed them.

Key:
[1] = tested on: Human papillomavirus type 1a protein E7 (residues 44-93); test: small molecules binding HPV E7 44-93 – biochemical, small-molecule microarray, residues 44-93, 635 nm fluorescence, primary screen (AID 1108); conditions: fluorescence 635 nm, higher = more signal;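 note: E7 fragment applied at 1 µg/mL in TBST for 1 h at 4 C; score combines spot fluorescence with its signal to noise ratio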
[2] = hepatitis C replication reporter changes, two-sided – Huh7 cells, luciferase reporter, HCV replication inhibitor project, primary screen (AID 1109); conditions: Huh7 HCV replicon luciferase reporter, 48 h; higher = more signal;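 note: huh7 hepatoma cells harbouring a luciferase neomycin HCV replicon reporter; luciferase luminescence as measure of HCV replicon replication; test concentration not given here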
[3] = molecular target: Left-right determination factor 2 (Homo sapiens) (UniProt O00292); test: small molecules binding LEFTY2 protein – biochemical, small-molecule microarray, 635 nm fluorescence scan, primary screen (AID 1110); conditions: higher = more signal
[4] = molecular target: Calmodulin-1 (Homo sapiens) (UniProt P0DP23); test: small molecules binding calmodulin-1 with EGTA – biochemical, small-molecule microarray, Cy5-labelled CALM1, profiling panel (AID 1111); conditions: Cy5-CALM1 binding fluorescence, higher = more signal;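 note: labelled calmodulin applied in Tris saline Tween buffer holding calcium plus EGTA and DTT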
[5] = molecular target: Calmodulin-1 (Homo sapiens) (UniProt P0DP23); test: small molecules binding Ca-loaded calmodulin-1 – biochemical, small-molecule microarray, Cy5-labelled CALM1, plus calcium, artefact control for SMM control-protein annotation, profiling panel (AID 1112); conditions: Cy5-CALM1 binding fluorescence, higher = more signal;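 note: score merges spot fluorescence with signal to noise from triplicate slides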
[6] = probe aWnt5a binding to arrayed compounds – biochemical, biotinylated probe, 635/667 nm fluorescence, primary screen (AID 1113); conditions: small-molecule microarray, higher = more signal;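 note: score merges 667 nm fluorescence intensity with signal-to-noise per printed feature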
[7] = probe aShh binding to arrayed compounds – biochemical, biotinylated probe, 635/667 nm fluorescence, primary screen (AID 1114); conditions: small-molecule microarray, higher = more signal;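 note: probe is biotin-labelled aShh protein from a stem cell growth factor screen; measures binding of labelled protein to compounds printed on the slide; score merges feature fluorescence at 667 nm with signal-to-noise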
[8] = probe aNog binding to arrayed compounds – biochemical, biotinylated probe, 635/667 nm fluorescence, primary screen (AID 1115); conditions: small-molecule microarray, higher = more signal;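 note: probe is biotinylated aNog protein used at 0.15 µg/mL for 1 h at 4 C; z-score combines 667 nm fluorescence of each spot with its signal to noise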
[9] = molecular target: Torsin-1A-interacting protein 1 (Homo sapiens) (UniProt Q5JTV8); test: compound microarray binding of lysate hLAP1 – cell lysate, small-molecule microarray, COS7 lysate, 635/667 nm fluorescence, primary screen (AID 1116); conditions: 635 nm fluorescence, higher = more signal
[10] = molecular target: Alpha-bungarotoxin (Bungarus multicinctus) (UniProt P60615); test: compounds binding labelled alpha-BTX control protein – biochemical, small-molecule microarray, Alexa647 label, 635/667 nm fluorescence, artefact control for SMM control protein annotation, profiling panel (AID 1117); conditions: alpha-BTX-A647 binding fluorescence, higher = more signal
Albumin (Bos taurus) = Albumin (Bos taurus) (UniProt P02769); test: compounds binding labelled BSA control protein – biochemical, small-molecule microarray, Alexa647 label, 635/667 nm fluorescence, artefact control for SMM control protein annotation, profiling panel (AID 1118); conditions: BSA-A647 binding, fluorescence 635 nm, higher = more signal;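 note: score merges 667 nm emission intensity and signal-to-noise per printed compound spot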
[11] = probe aXIP binding to arrayed compounds – biochemical, NeuroSMM set, 635/667 nm fluorescence, primary screen (AID 1119); conditions: small-molecule microarray, higher = more signal, called active from +8 up or from −8 down;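 note: probe is the protein aXip251-270 applied at 1 µg/mL to compound-printed slides; binding of probe to printed compounds measured as 667 nm fluorescence plus signal to noise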
[12] = probe aNOTCH3 binding on compound microarray – biochemical, small-molecule microarray, 635/667 nm fluorescence, primary screen (AID 1120); conditions: higher = more signal;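 note: probe is a biotin-tagged antibody raised against NOTCH3 rather than NOTCH3 protein; score merges spot fluorescence near 667 nm with spot signal to noise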
[13] = probe aNOTCH2 binding on compound microarray – biochemical, small-molecule microarray, 635/667 nm fluorescence, primary screen (AID 1121); conditions: higher = more signal;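 note: score merges feature fluorescence read at 667 nm with its signal to noise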
[14] = molecular target: Carbonic anhydrase 2 (Homo sapiens) (UniProt P00918); test: compounds binding carbonic anhydrase 2 – biochemical, small-molecule microarray, Alexa647-labelled CAII, profiling panel (AID 1122); conditions: CAII-A647 binding fluorescence, higher = more signal
[15] = COS7 lysate on small-molecule microarray, probe aHis, 635 nm (AID 1123); conditions: COS7 cell lysate, fluorescence, higher = more signal;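 note: z-score combines 667nm fluorescence intensity with signal-to-noise per printed compound spot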
[16] = probe aLAP1 signal on lysate-treated microarray – cell lysate, small-molecule microarray, COS7 lysate, primary screen (AID 1124); conditions: probe aLAP1, fluorescence, higher = more signal;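 note: lysate comes from COS7 cells expressing LAP1 and is applied at 0.3 µg/mL; score merges spot fluorescence near 667 nm with signal-to-noise over triplicate slides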
Sam68 (KHDRBS1) = test: compounds binding KHDRBS1 protein – biochemical, small-molecule microarray, 635 nm fluorescence, primary screen (AID 1125); conditions: higher = more signal;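 note: score merges 667 nm channel intensity with signal to noise over triplicate slides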
[17] = tested on: Chordin-like protein 2 (CHRDL2); test: compounds binding chordin-like 2 – biochemical, small-molecule microarray, 635 nm fluorescence, primary screen (AID 1126); conditions: fluorescence 635 nm, higher = more signal;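 note: printed compound slides probed with Chrdl2 protein at 4 µg/mL for 1 h at 4 C; score merges 667 nm emission intensity with signal to noise over three replicate slides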
[18] = molecular target: Concanavalin-A (Canavalia ensiformis) (UniProt P02866); test: compounds binding concanavalin A lectin – biochemical, small-molecule microarray, Alexa647 label, 635 nm, artefact control for SMM control protein annotation, primary screen (AID 1127); conditions: ConA-A647 binding fluorescence, higher = more signal;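 note: z combines 667 nm emission intensity with signal-to-noise across three replicate slides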
Concanavalin-A (Canavalia ensiformis), sequence (P02866 whole entry, looked up): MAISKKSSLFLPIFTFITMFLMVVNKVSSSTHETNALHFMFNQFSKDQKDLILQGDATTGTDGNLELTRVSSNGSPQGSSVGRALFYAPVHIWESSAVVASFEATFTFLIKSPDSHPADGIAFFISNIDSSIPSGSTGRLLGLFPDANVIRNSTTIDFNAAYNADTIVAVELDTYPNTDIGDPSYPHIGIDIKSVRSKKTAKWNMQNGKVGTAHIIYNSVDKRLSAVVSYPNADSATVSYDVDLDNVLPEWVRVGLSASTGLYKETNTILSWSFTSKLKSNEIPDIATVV

Alpha-bungarotoxin (Bungarus multicinctus), sequence (P60615 whole entry, looked up): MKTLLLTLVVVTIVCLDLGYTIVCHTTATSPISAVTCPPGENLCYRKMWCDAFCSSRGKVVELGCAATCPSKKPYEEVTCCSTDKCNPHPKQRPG
Left-right determination factor 2 (Homo sapiens), sequence (O00292 whole entry, looked up): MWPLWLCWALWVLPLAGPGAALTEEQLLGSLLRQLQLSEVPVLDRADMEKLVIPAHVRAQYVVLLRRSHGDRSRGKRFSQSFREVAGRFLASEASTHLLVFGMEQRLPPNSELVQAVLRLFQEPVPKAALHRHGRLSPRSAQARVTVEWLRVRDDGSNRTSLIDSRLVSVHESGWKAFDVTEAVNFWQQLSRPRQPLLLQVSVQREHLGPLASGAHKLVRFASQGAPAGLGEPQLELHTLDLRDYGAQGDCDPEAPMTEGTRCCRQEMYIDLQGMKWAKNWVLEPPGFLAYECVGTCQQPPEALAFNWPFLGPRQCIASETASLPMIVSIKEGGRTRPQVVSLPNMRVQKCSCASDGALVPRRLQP
Albumin (Bos taurus), sequence (P02769 whole entry, looked up): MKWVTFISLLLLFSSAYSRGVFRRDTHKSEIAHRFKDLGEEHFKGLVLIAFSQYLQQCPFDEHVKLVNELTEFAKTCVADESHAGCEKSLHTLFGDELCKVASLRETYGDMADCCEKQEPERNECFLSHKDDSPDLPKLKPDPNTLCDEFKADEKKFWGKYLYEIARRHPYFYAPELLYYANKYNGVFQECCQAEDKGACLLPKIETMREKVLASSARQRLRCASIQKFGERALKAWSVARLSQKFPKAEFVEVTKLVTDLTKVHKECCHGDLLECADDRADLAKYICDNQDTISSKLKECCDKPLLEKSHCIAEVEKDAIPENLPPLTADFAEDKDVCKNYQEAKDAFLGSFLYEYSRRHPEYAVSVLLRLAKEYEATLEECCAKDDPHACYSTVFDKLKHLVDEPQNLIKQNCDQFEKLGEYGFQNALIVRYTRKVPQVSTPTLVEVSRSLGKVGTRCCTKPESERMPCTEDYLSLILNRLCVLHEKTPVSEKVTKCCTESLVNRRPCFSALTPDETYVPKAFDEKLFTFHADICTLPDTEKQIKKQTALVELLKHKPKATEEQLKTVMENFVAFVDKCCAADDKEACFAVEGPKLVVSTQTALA
Torsin-1A-interacting protein 1 (Homo sapiens), sequence (Q5JTV8 whole entry, looked up): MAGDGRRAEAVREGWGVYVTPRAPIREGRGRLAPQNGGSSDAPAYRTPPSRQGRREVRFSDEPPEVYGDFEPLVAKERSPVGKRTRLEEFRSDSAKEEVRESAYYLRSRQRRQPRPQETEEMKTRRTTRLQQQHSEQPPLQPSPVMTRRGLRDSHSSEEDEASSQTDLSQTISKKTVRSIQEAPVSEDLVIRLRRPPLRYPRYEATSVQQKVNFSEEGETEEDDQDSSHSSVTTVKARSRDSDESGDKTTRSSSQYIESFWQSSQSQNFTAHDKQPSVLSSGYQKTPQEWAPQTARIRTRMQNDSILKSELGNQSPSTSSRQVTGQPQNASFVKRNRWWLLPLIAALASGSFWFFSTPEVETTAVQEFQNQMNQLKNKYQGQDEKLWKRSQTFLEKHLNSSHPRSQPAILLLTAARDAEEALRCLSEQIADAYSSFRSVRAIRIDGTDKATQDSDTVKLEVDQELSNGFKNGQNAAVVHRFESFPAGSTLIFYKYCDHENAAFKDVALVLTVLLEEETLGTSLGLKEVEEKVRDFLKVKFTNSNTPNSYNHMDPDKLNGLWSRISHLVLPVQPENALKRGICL

Row | SMILES | composite z-score [1] | z-score [2] | composite z-score [3] | composite z-score [4] | composite z-score [5] | composite z-score [6] | composite z-score [7] | composite z-score [8] | composite z-score [9] | composite z-score [10] | composite z-score (Albumin (Bos taurus)) | composite Z-score [11] | composite z-score [12] | composite z-score [13] | composite z-score [14] | composite z-score [15] | composite z-score [16] | composite z-score (Sam68 (KHDRBS1)) | composite z-score [17] | composite z-score [18]
1 | COc1ccc([Si](C)(C)[C@@H]2[C@@H](CCn3cc([C@H](O)c4ccccc4)nn3)O[C@]3(C(=O)N(c4ccccc4)c4ccccc43)[C@H]2C)cc1 | -0.0404 | -3.76 | -0.184 | 0.052 | -0.336 | -0.096 | 0.413 | 0.383 | 0.0664 | 0.351 | -0.591 | -0.424 (inactive) | -0.145 | -0.131 | 0.0028 | 0.233 | -0.232 | 0.548 | -0.063 | 0.503
2 | CCCNC(=O)[C@@]1(C)c2ccccc2C(=O)N(Cc2ccccc2)[C@H]1c1ccc(CO)cc1 | 0.391 | 0.398 | -0.626 | -0.0596 | 0.095 | -0.197 | -0.0421 | -0.378 | 0.78 | -0.612 | 0.0799 | 2.55 (inactive) | -0.128 | 0.0313 | 0.71 | 2.68 | 0.931 | 0.526 | -1.13 | 0.657
3 | COc1cc(NN2C(C(O)c3ccccc3)C=CC3C(=O)N(C)C(=O)C32)cc(OC)c1OC (stereo not given) | 1.35 | -0.928 | 0.222 | 0.533 | -0.171 | 0.0437 | 0.151 | 0.521 | 0.891 | 0.544 | 0.566 | 1.13 (inactive) | 0.12 | -0.0817 | 0.781 | 1.73 | 0.481 | 1.3 | -0.179 | 0.659
4 | CCCCCCCCCCC(O)C1C=CC2C(=O)N(C)C(=O)C2N1Nc1cc(OC)c(OC)c(OC)c1 (stereo not given) | -0.298 | -2.01 | -1.11 | 1.82 | 1.39 | -0.0529 | -0.0398 | 0.837 | -0.232 | 0.229 | 0.869 | 0.776 (inactive) | -0.125 | -0.0521 | 0.0172 | 1.44 | 0.148 | -0.383 | -1.3 | 0.245
5 | C=C[C@@H](OC)[C@H](OC(=O)Nc1ccc(SC)cc1)c1ccc(OCCO)cc1 | 1.44 | 0.462 | 0.0128 | 0.469 | -0.0827 | -0.0735 | 0.0639 | 0.36 | 1.03 | 1.36 | 0.687 | 0.0939 (inactive) | 0.23 | -0.101 | 0.361 | 1.89 | 0.35 | 1.34 | 0.207 | 0.89
6 | COc1ccc(C(O)C2C=CC3C(=O)N(c4ccccc4)C(=O)C3N2Nc2ccccc2F)cc1 (stereo not given) | 0.726 | -0.139 | -0.591 | 0.528 | 0.062 | -0.0991 | 0.0062 | 0.853 | 0.982 | 1.01 | 0.894 | 0.319 (inactive) | 0.154 | 0.12 | 0.399 | 1.69 | 1.14 | 1.2 | -0.798 | 0.515
7 | COC(=O)[C@@]1(Cc2ccc(OC)cc2)[C@H]2c3cc(C(=O)N4CCCC4)n(Cc4cc(C)n(C)n4)c3C[C@H]2CN1C(=O)c1ccccc1 | 0.712 | -1.38 | 0.78 | 1.46 | 0.81 | 0.23 | 0.4 | 0.352 | 1.21 | 0.769 | 1.09 | 5.19 (inactive) | 0.313 | 0.446 | 0.962 | 3.19 | 0.637 | 1.32 | -1.19 | 0.485
8 | C=CC[C@H](OC(=O)Nc1ccc(SC)cc1)c1ccc(OCCO)cc1 | -0.833 | 1.34 | -0.952 | -0.316 | 0.461 | -0.0994 | 0.0188 | 1.48 | -0.286 | 0.191 | -0.0497 | 0.154 (inactive) | -0.0321 | -0.0996 | 0.655 | -0.365 | 0.656 | -1.12 | 0.0241 | -0.32
9 | C=C(COC)C(=O)CC[C@H](OC(C)=O)c1ccc(OCCO)cc1 | 0.159 | -1.17 | 0.557 | -0.2 | -1.08 | -0.0445 | -0.0011 | -0.0562 | 3.4 | 0.915 | -0.0592 | -0.308 (inactive) | -0.0362 | -0.0971 | 0.549 | 0.523 | 2.46 | 0.666 | 0.569 | 0.488
10 | COCCCNC(=O)[C@@H]1c2ccccc2C(=O)N(C2Cc3ccccc3C2)[C@H]1c1ccc(CO)cc1 | 0.661 | -0.689 | 0.173 | -0.362 | -0.518 | -0.152 | -0.229 | -0.532 | 0.685 | -0.0047 | -0.423 | 0.47 (inactive) | -0.0584 | -0.0772 | 0.724 | 1.19 | 0.59 | 0.749 | 0.573 | 0.286
11 | [N-]=[N+]=Nc1ccccc1C[C@]1(C(=O)NCc2ccccc2)COC(c2ccc(OCCCO)cc2)=N1 | 1.4 | -3.22 | -0.576 | 0.575 | 0.154 | 0.0004 | -0.167 | 0.919 | 1.42 | 1.04 | 0.784 | -0.135 (inactive) | 0.0945 | -0.0859 | 0.383 | 2.52 | 0.171 | 1.3 | -0.362 | 0.995
